Experimental data reported in PubChem BioAssay (NCI).
The panel holds about 83,000 compounds, 20% with a hit somewhere; the sample as a whole holds those more often.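 In brief: 96-well plates, 48 h treatment, single concentration, percent growth endpoint.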 Unmarked numbers belong to inactive results. The source made the active and inactive calls. The calls were made as follows: active = growth percent below 10; inactive = the rest.

tested on: KM12 colon; test: NCI-60 one-dose screen, 48 h (100 = growth as untreated, 0 = no growth, -100 = all killed); conditions: 10 µM unless noted

SMILES | growth
CC(C)c1[nH]ncc1-c1nc2ccc3[nH]ncc3c2c2c1CCCC2 | 17.4%
Cc1cc(-c2nnc(/C=C/c3ccc4c(c3)OCO4)o2)n[nH]1 | 36.1%
CCN(CC)CCCCCCCNc1cc(OC)cc2c(C)ccnc12 | 89.9%
CCCc1n(Cc2ccc3ccccc3n2)cc[n+]1Cc1ccc2ccccc2n1 | 15.7%
COc1ccc(/C=C2\N=C(c3cccnc3)N(c3ccccc3)NC2=O)cc1 | 95.3%
COc1ccc(Sc2[nH]c(C=O)c3ccccc23)cc1 | 22%
COc1ccc(-n2nc(C(=O)NCC(=O)Nc3nc4cc(OC)ccc4s3)c3ccccc3c2=O)cc1 | 18.2%
CCCCN(CCCC)CCCN=c1nc2c(c(N)n1-c1ccccc1)c(=S)n(-c1ccccc1)c(=S)n2-c1ccccc1 | -100% (active)
O=C(/C=C/c1ccccc1)C(Br)C(Br)c1ccccc1 (centres undefined) | 8.19% (active)
COc1ccc(Nc2ncccc2C(=O)NCc2cn(Cc3cc(OC)cc(OC)c3)nn2)cc1 | 102%
CN(C)c1ccc(C(c2ccccc2)c2ccc(N(C)C)cc2)cc1 | 91.5%
COc1ccc(/C(=C\c2cc(OC)c(OC)c(OC)c2)C(=O)N2CCNCC2)cc1 | 94.2%
CC(=O)c1ccc(Nc2nc(Cl)nc(Oc3c(Cl)cccc3Cl)n2)cc1 | 98%
COc1cc2nccc(Oc3ccc(NC(=O)C4(C(=O)Nc5ccc(F)cc5)CC4)cc3)c2cc1Oc1ccc(N)cn1 | 3.7% (active)
N#Cc1nc(-c2ccc(Cl)cc2)cc(-c2ccc(Nc3nc(N4CCCCC4)nc(N4CCCCC4)n3)cc2)c1N | 107%
Cc1ccccc1CNc1ncnc2[nH]ncc12 | 112%
CN(C)CCOc1nc2c3ccncc3cc(-c3cccc(Cl)c3)c2c2cnccc12 | 31.8%
Cc1ccc(C2CC(c3cccs3)=NN2c2ccc(S(N)(=O)=O)cc2)s1 (centres undefined) | 93.2%
CN=C1C=C/C(=N/N=c2/ccn(O)cc2C)C=C1C | 109%
Oc1[nH]c2ccccc2c1/C=c1/ccc2c(c1)N=C(c1ccc(C(F)(F)F)cc1)N=2 | 31.6%

SMILES | growth
Clc1ccc(Nc2ncnc3c2sc2ncccc23)cc1 | 56.2%
Nc1nc(N)c2cc(Sc3ccc(Cl)cc3)ccc2n1 | 20.5%
CCN(C(=O)Nc1cccc2ccccc12)c1ccccc1 | 108%
CCN(CC)CCCC(C)Nc1cnc(C(=O)Nc2ccc(Cl)c3cccnc23)cn1 (centres undefined) | 30.3%
C/C(=N\NC(=S)Nc1ccccc1)c1ccccn1 | 29.7%
C[C@]12CCc3nc(Nc4ccc(O)cc4)sc3C1=CC[C@@H]1[C@@H]2CC[C@]2(C)/C(=N/NC(N)=S)CC[C@@H]12 | -64.9% (active)
CC1(C)C(N(O)C(=O)Nc2ccc(Cl)cc2)N(c2ccc(Cl)cc2)C(=O)N1CC(=O)N/N=C/C=C/c1ccc([N+](=O)[O-])o1 (centres undefined) | 23.1%
COc1ccc(C(=O)c2c(N)nc3n2CCCC3)cc1OC | 101%
Fc1ccc2c(CN3CCO[C@H](COc4cccc(Cl)c4)C3)c[nH]c2c1 | 38.9%
CC(=O)c1c(C)nc(-c2cc(C)cc(Cl)c2)nc1-c1cccc(Oc2ccccc2)c1 | 30.7%
FC(F)(F)c1ccc(/C=N/Nc2nnc3n2N=C(c2ccc(Cl)cc2)CS3)cc1 | 76.9%
O=C1/C(=C\c2cccn2C(=O)c2ccccc2)c2ccccc2N1c1c(Cl)cccc1Cl | 65.4%
Cc1ccc(S(=O)(=O)NC(CCC(=O)Nc2ccc(Cl)cc2)C(=O)Nc2ccc(Cl)cc2)cc1 (centres undefined) | 12.8%
CNC(=O)c1cc(Oc2ccc(NC(=O)c3nc(S(C)(=O)=O)n(C)c3-c3ccc(F)cc3)cc2)ccn1 | 21.9%
Nc1c(C(=O)c2ccc(Br)cc2)sc2nc3c(cc12)CCCC3 | 75.4%
CCCCn1cnc(-c2cc(-c3ccccc3)cc(C(F)(F)F)c2)n1 | 101%
COCCCNCC(=O)Nc1c(C)cccc1C | 109%
COc1ccc(/C(=C\c2ccc3c(c2)OCO3)C(=O)Nc2nc3ccccc3s2)cc1 | 101%
COc1ccc2[nH]c(O)c(/C=c3/ccc4c(c3)N=C(c3ccc(C(F)(F)F)cc3)N=4)c2c1 | 75.1%
